KDM5B inh: Primary screen for KDM5B Histone Demethylases FDH-coupled qHTS; Lysine-specific demethylase 5B (Homo sapiens), Q9UGL1; KDM5B demethylase, FDH-coupled NADH fluorescence (FDH is formaldehyde dehydrogenase); Potency, µM (titrated, usually from 57.7 µM), actives largely listed as inhibitors; 220,000 compounds, 2.6% hits; AID 1347165, 2019; active = well fitted inhibition curve with a large enough effect; inconclusive = small, poorly fitted or top-dose-only effect; inactive = no such curve, though single readings can be large or run the other way; also: nearly all actives have a fitted effect of over 70% in size
Target sequence (Q9UGL1 whole entry, looked up): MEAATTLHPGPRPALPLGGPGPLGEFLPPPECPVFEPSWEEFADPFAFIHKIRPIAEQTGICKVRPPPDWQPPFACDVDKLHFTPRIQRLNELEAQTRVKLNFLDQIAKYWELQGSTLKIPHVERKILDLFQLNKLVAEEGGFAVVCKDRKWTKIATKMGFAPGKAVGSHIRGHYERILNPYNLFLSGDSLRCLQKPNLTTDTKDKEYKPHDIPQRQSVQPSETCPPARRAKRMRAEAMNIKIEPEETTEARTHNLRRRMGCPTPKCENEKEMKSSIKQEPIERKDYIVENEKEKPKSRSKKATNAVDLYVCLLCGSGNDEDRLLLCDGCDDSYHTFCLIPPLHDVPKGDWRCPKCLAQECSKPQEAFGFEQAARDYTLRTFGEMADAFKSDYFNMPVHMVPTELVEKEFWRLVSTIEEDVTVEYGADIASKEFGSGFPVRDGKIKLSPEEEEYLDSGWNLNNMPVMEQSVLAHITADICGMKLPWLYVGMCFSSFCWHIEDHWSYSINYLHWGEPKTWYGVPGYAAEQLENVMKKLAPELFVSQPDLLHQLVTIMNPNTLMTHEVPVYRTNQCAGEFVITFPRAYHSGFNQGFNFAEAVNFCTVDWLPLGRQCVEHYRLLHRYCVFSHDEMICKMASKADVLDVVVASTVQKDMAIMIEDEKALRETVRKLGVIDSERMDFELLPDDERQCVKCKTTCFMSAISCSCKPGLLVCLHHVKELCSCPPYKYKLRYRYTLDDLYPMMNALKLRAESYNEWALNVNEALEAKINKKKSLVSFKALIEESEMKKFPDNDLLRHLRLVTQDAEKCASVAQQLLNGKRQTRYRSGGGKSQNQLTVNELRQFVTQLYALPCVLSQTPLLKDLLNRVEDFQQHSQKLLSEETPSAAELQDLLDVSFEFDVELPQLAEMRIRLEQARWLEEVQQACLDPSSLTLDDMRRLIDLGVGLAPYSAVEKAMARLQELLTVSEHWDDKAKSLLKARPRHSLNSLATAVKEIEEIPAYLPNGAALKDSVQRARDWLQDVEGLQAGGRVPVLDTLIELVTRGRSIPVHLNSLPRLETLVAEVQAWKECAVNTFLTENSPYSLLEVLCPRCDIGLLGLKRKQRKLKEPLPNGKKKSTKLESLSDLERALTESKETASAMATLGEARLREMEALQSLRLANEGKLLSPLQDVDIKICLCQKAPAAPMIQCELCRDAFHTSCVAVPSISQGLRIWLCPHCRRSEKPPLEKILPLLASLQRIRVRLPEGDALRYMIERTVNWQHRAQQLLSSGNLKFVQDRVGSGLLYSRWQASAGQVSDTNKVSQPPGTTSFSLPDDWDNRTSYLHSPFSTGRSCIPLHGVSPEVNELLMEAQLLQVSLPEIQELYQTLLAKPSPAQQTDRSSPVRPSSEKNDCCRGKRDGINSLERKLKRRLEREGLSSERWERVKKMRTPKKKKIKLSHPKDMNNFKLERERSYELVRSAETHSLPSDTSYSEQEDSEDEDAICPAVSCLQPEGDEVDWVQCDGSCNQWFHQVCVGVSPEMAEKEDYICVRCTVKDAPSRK
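Measured: NADH fluorescence change, 30 min, RT. System: KDM5BΔAP 200 nM final, H3K4me3 peptide, α-KG, Fe(II), ascorbate, NAD⁺ plus FDH, pH 7.5 HEPES. Compounds: titrated, 10 min pre-incubation with enzyme.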
IP6K1 inhibitor: Primary qHTS assay for small molecule inhibitors of Inositol hexaphosphate kinase 1 (IP6K1); IP6K1 kinase, ADP-Glo luminescence, 2 h; stronger effect = lower value; AID 1645851, 2021; Inositol hexakisphosphate kinase 1 (Homo sapiens), Q92551; 140,000 compounds, 0.81% hits; activity change, % (series mostly up to about 58 µM); in the data active = activity change below about -25%
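ADP-Glo luminescence measures ADP made by human IP6K1 during a 2 h RT reaction with ATP/IP6 (mix at 1.3 mM/130 uM); top library doses 57.5 and 19.1 uM final.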
Hits are given with their value; n = inactive; u = inconclusive; x = no result given; ! = not active in a repeat. Hits are enriched below; roughly 2.7% of the tested compounds scored in any of these assays.

SMILES	KDM5B inh	IP6K1 inhibitor
CC(C)c1nnc(Sc2nc(C(F)(F)F)nc3ccccc23)n1C1CC1	n	x
COc1ccc(C(=O)Nc2ccc(-c3noc([C@@H]4CCCN4Cc4ccccc4C)n3)cn2)cc1	31.6µM	n
COCCN1C(=O)c2ccccc2C(C(=O)NCc2ccc(Cl)cc2)C12CCCC2 (stereo not given)	25.1µM	n
CCc1cnc(N2CCC(Oc3cnc4c(ccn4CCN[S+](C)(=O)[O-])c3)CC2)nc1	28µM	n
O=C(Cn1nnc(-c2ccsc2)n1)N1CCC(c2nc3ccccc3s2)CC1	n	x
CS(=O)(=O)c1ccc(OC[C@H]2C[C@@H](NC(=O)c3cncnc3)[C@H](O)[C@@H]2O)cc1	n	n
Cc1ccc(-c2nc(C3CC(=O)N(c4ccc(F)cc4)C3)no2)cc1 (stereo not given)	n	n
COCCNC(=O)Cn1cc(S(=O)(=O)Cc2ccc(C)cc2)c2ccccc21	n	x
Cc1nn(-c2ccccc2)c2c1C(C)N(C1CCN([S+](=O)([O-])c3cccs3)C1)C2=O (stereo not given)	x	n
COc1ccc(Br)cc1CSc1nnc(C2CC2)n1C1CC1	n	x
CC(=O)N1CCN(c2ncccc2-c2cc(-c3ccccc3)nc3c(C)noc23)CC1	35µM	n
Cc1ccc(F)c(NC(=O)[C@@H]2COCC(=O)N2Cc2ccc(F)cc2)c1	40µM	n
Fc1ccc(CCNc2nccc(-c3cccnc3)n2)cc1	u	n
COc1ccc(-c2coc3cc(OCC(=O)O)ccc3c2=O)cc1OC	n	x
CCCCn1nc(C(=O)Nc2c(C)cccc2CC)c2ccccc2c1=O	n	x
Cc1ccc(Nc2ccnc(N3CCCC3C(=O)N3CCCC(C)C3)n2)cc1 (stereo not given)	x	n
CCC(C)NC(=O)[C@@H](NC(=O)N1CCn2c1nc1ccccc12)C(C)C (stereo not given in full)	n	x
COCc1nnc2n1CCC(NC(=O)Cc1c[nH]c3ccccc13)CC2 (stereo not given)	n	n
Cc1ccccc1NC(=O)Nc1ccc2nc(N3CCOCC3)cc(C)c2c1	n	x
CCc1nc2c(c(-c3ccc(Cl)cc3)n1)CN(Cc1ccc(OC(F)(F)F)cc1)CC2	n	n
FC(F)(F)c1ccc(N2C3CCC2CN(Cc2ccccc2)C3)cc1	n	n
O=C(N[C@H]1CCOC[C@H]1C1CCOCC1)c1cc(=O)[nH]c2ccc(F)cc12	22µM	n
c1csc(-c2nc3ccncc3[nH]2)c1	32µM	n
CCCCn1cnc2c1c(=O)n(CC(=O)NC1CCC(C)CC1)c(=O)n2CCC (stereo not given)	n	x
C=CCNC(=O)CC1COc2ccc(C(=O)NCCOC)cc2N1C (stereo not given)	28µM	n
SMILES	KDM5B inh	IP6K1 inhibitor
COc1ccc(C2Cn3nnc(C(=O)N4CCN(C(=O)c5cccc(C)c5)CC4)c3CO2)cc1 (stereo not given)	u	n
Cn1cccc1CN1CCCCCNC(=O)[C@@H]2CCC[C@@H]21	n	n
Cn1ncc2c(C(=O)N3CCC(C#N)CC3)cc(-c3ccccc3C(F)(F)F)nc21	x	n
CCc1noc(-c2ccn3c(CNC(=O)c4cccc(OC)c4)nnc3c2)n1	28µM	n
O=C(NCCc1cnc[nH]1)c1ccc(-c2ncc3cnc(-c4cccc(F)c4)cn23)cc1	u	n
CC#CC(=O)Nc1ccc2ncnc(Nc3cccc(Br)c3)c2c1	x	n
Cc1ccc(-n2nc3n(c2=O)CCN(C(=O)c2ccc(Cl)nc2)C3)cc1	25.1µM	n
CCOC(=O)C1CCN(C(=O)Cn2nc(C)n3c(cc4c(OC)cccc43)c2=O)CC1	u	n
COc1ccc(CN2CCc3nc(C(=O)Nc4ccc(Cl)cc4)oc3CC2)cn1	u	n
CSc1ccc(/C=C2\C(=O)Oc3ccccc32)cc1	n	x
CC(Sc1nnc(-c2ccco2)n1-c1ccccc1)C(=O)NCc1ccc2c(c1)OCO2 (stereo not given)	n	x
CCc1[nH]ncc1C(=O)N[C@H]1CC[C@H](Nc2nccc(-c3ccccn3)n2)C1	13µM	n
Cn1c(=O)c2c(nc(NCc3ccccc3)n2Cc2cccc(Br)c2)n(C)c1=O	n	x
O=C(c1ccccc1F)N1CCN(c2nccc(Nc3ccccc3F)n2)CC1	x	n
COc1ccc(NC(=O)c2c(NCc3cccc(OC)c3)sc3c2CCCC3)cc1	u	n
Cc1cccc(Nc2nc(-c3cc4ccccc4oc3=O)cs2)c1	n	x
CCOc1ccc(NC(=O)c2nc(-c3ccccc3)n(-c3ccc(F)cc3)n2)cc1	n	x
COc1ccc(C(=O)N2CCC(N3C(=O)c4c(c(C)nn4-c4ccccc4)C3C3CC3)C2)cc1 (stereo not given)	x	n
COc1ccccc1-c1cc(C(=O)NCc2c(C)cc(C)[nH]c2=O)c2c(c1)N(C)CCO2	u	n
Cc1ccccc1-c1nc(N2CCOCC2)cc2c1CN(Cc1cnn(C)c1)C2=O	39.8µM	n
CNc1ncncc1-c1nc(-c2ccccc2)no1	28µM	n
COc1ccc(N2CC3CCC(C2)N3Cc2cccc(-c3ccc(F)cc3F)c2)cc1	79µM	n
COc1ccc(NC(=O)c2cc3n(n2)CC(c2ccc4c(c2)OCO4)OC3)c(OC)c1 (stereo not given)	35µM	n
O=C(c1nc(-c2ccc(F)cc2)c2cnccn12)N1CCOCC1	40µM	n
O=C(c1ccccc1)N1CCn2c(nn(-c3ccc(C(F)(F)F)cc3)c2=O)C1	u	n
SMILES	KDM5B inh	IP6K1 inhibitor
CC1(COc2cccnc2)COc2ccc(C(=O)Nc3ccc4[nH]ccc4c3)cc2N1 (stereo not given)	n	n
CCC1CCc2c(sc(NC(=O)C(c3ccccc3)c3ccccc3)c2C#N)C1 (stereo not given)	n	x
CCN(CC(=O)Nc1c(F)cccc1F)C(=O)C1CC(=O)N(Cc2ccccc2)C1 (stereo not given)	n	x
CC1CCN(C(=O)c2ccc(-c3ccc(N4CCSCC4)nc3)cc2)CC1	28µM	n
O=c1c2cc(-c3cccs3)nn2ccn1CC(O)c1ccc(F)cc1 (stereo not given)	16µM	n
COc1ccc(C2(c3ccc(OC)cc3)C=Cc3c(ccc4ccc(O)cc34)O2)cc1	n	x
CN(Cc1cccc(N2CCN(S(=O)(=O)c3ccc4ccccc4c3)CC2)c1F)S(C)(=O)=O	x	n
Cc1cc(C[C@@H]2COC[C@@H]2NC(=O)c2cc(C)oc2-c2ccccc2)on1	28µM	n
COc1ccc(-c2cc3c(=O)n(CCNC(=O)Cc4ccsc4)ccn3n2)cc1	28µM	n
CN1Cc2cccn2CC1CNC(=O)Cc1ccccc1 (stereo not given)	18µM	n
O=S(=O)(/C=C/c1ccccc1)Nc1ccc(Sc2nncs2)cc1	n	x
Cc1noc2c(-c3cccnc3NC3CCN(C)CC3)cc(-c3ccccc3)nc12	u	n
CC(C)Oc1ccccc1/C=N/O	n	x
Cc1cccc(Nc2ncncc2-c2nc(-c3ccccc3)no2)c1C	28µM	n
CS(=O)(=O)N1CCc2cc(NS(=O)(=O)c3ccc4c(c3)CC(=O)N4)ccc21	n	x
Cc1ccc2nc(C)c(C(=O)NCC(F)(F)F)cc2c1	n	x
COCCN1C(=O)c2ccccc2C(C(=O)Nc2ccc(C)cc2Cl)C12CCCC2 (stereo not given)	28.2µM	n
CN(C)CCNC(=O)c1ccnc(-c2nnc3ccc(Nc4ccccc4)nn23)c1	n	n
COc1ccc(C(=O)Nc2ccc(-c3noc([C@@H]4CCCN4C)n3)cn2)cc1	n	n
COc1ccc(-c2nn(-c3ccc(C)cc3C)c(OC(C)=O)c2-c2ccc(NC(C)=O)cc2)c(OC)c1	32µM	n
Cc1cc(C)c(CNC(=O)c2cc(-c3ccccc3)cc3c2OCCN3C(C)C)c(=O)[nH]1	35µM	n
CC(C)(C)c1nc(C(=O)N2CCOCC2)n2ccncc12	89µM	n
COc1cc(SC)ccc1C(=O)O	n	x
COc1cccc(C(=O)NCCn2ccn3nc(-c4ccc(F)cc4)cc3c2=O)c1OC	n	n

Source: PubChem (National Center for Advancing Translational Sciences (NCATS))
